Among all 330,000 compounds or so, about 7,700 (2.3%) were called active. Where a call stands in place of a potency, no number is given. Inconclusive results (about 26%) are left out. Calls follow the shape of the dose curve; as a rule, active = well fitted inhibition curve with a large enough effect; inconclusive = small, poorly fitted or top-dose-only effect, or effect the other way; inactive = flat fitted curve, though single readings scatter. The full list was thinned out, with actives kept by preference.
Assay: qHTS screen for small molecules that inhibit ELG1-dependent DNA repair in human embryonic kidney (HEK293T) cells expressing luciferase-tagged ELG1; also: nearly all actives have a fitted effect of over 55% in size
Settings: HEK293T ELG1-luciferase reporter, luminescence, 16 h, DNA damage induced by 5-fluorouridine; series mostly up to 46.1 µM
Outline: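 Quantitative HTS, concentration-response format. 2,000 cells/well co-treated with 5-fluorouridine and compound, 16 hr in 5% CO2 at 37 °C; ONE-Glo luminescence read after 30 min.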
Potency is read from the fitted curve at half-maximal effect.

SMILES | Potency
COc1ccc(NC(=O)C(C)N2c3cccc4cccc(c34)S2(=O)=O)c(OC)c1 (stereo not given) | inactive
CCOC(=O)c1c(C)[nH]c(C)c1S(=O)(=O)N(C)CC(=O)Nc1ccccc1C | inactive
COc1ccc2c(c1)C(NS(=O)(=O)OCC(Cl)(Cl)Cl)CCC2 (stereo not given) | inactive
Cc1nnc(SCC(=O)Nc2cccc(N)c2)n1-c1ccccc1 | inactive
COc1cccc(C(=O)Nc2ccc(N3CCN(C(=O)c4ccco4)CC3)cc2)c1 | 13 µM (active)
CCC(=O)Nc1ccccc1N1CCN(S(C)(=O)=O)CC1 | inactive
O=C(Nc1cc(Cl)ccc1N1CCOCC1)c1ccc(N2CCCC2=O)cc1 | inactive
O=C(c1cc(C(=O)N2CCN(c3ccc(F)cc3)CC2)cc([N+](=O)[O-])c1)N1CCN(c2ccc(F)cc2)CC1 | 11.2 µM (active)
COc1ccc(S(=O)(=O)N2CCOCC2)cc1NC(=O)CSc1cc(C)ccc1C | inactive
O=C(COC(=O)c1c2c(nc3ccccc13)CCCC2)c1ccc(Br)s1 | inactive
O=Cc1cn(Cc2ccccc2)nc1-c1cccnc1 | inactive
Clc1ccc2nc(-c3ccccc3)nc(C(Cl)Cl)c2c1 | 2.31 µM (active)
CC(=O)N1CCSc2ccc(S(=O)(=O)N3CCC(C)CC3)cc21 | inactive
Cc1cc(C)cc(OCC(=O)Nc2ccc(N3CCOCC3)cc2N2CCOCC2)c1 | 16.4 µM (active)
CC(C)C(=O)Nc1cccc(NC(=S)NC(=O)C(c2ccccc2)c2ccccc2)c1 | 16.4 µM (active)
COc1ccccc1/C=C1\SC(=O)N(CCC(=O)N(C)C2CCS(=O)(=O)C2)C1=O (stereo not given) | inactive
Cc1cc(C)c(OCC(=O)N(Cc2cccs2)C2CCS(=O)(=O)C2)c(C)c1 (stereo not given) | inactive
CCc1ccccc1OCC(=O)Nc1ccc(C)c(S(=O)(=O)N2CCCCCC2)c1 | 20.6 µM (active)
Cc1nn(C)c(C)c1NS(=O)(=O)c1ccc(OC(F)(F)F)cc1 | inactive
O=C(c1ccc(Cl)c(S(=O)(=O)N2CCCCC2)c1)N1CCCCCC1 | inactive
CCOC(=O)N1CCN(C(=O)c2cn(C)c3ccc(S(=O)(=O)N(CC)CC)cc3c2=O)CC1 | inactive
COc1ccc(C2=NS(=O)(=O)N(C)C(C(=O)N(C)Cc3ccccc3)=C2)cc1 | inactive
CCN(CC(=O)Nc1ccccc1C(=O)NC1CC1)Cc1cccs1 | inactive
CCN(CC(=O)Nc1cc(Cl)ccc1C)C(=O)Cn1c(=O)cnc2ccccc21 | inactive
CN1CCN(CCC(=O)N/N=C/C=C2\N(C)c3ccccc3C2(C)C)CC1 | inactive

SMILES | Potency
CN1C(=O)[C@H]2[C@@H](/C=C/c3ccccc3)N3C(=O)CN(Cc4ccc(-c5ccccc5)cc4)C(=O)[C@@]3(C)[C@H]2C1=O | inactive
O=[N+]([O-])c1cc(Cl)cc(/C=N/NC(=S)Nc2cc(S(=O)(=O)N3CCOCC3)ccc2Cl)c1O | 20.6 µM (active)
C=CCN1CN(S(=O)(=O)c2ccc(OC)cc2)c2nc3ccccc3nc21 | inactive
O=C(CN(CC1CCCO1)C(=O)CNS(=O)(=O)c1ccc(Cl)cc1)NCc1ccccc1 (stereo not given) | inactive
CC(=O)c1sc(NC(=O)CCN2C(=O)C3CC=CCC3C2=O)nc1-c1ccccc1 (stereo not given) | inactive
O=C(NCCCN1CCOCC1)c1cn(-c2ccccc2)nc1-c1ccc(F)cc1 | inactive
O=C(Nc1cccc(Cl)c1)C1CCCN(c2cnccn2)C1 (stereo not given) | inactive
CCOc1cccc(/C=N/NC(=S)NCCN2CCOCC2)c1O | 13 µM (active)
O=C(CSc1nccn1-c1cccc(F)c1)NC1CCCC1 | inactive
CCOC(=O)c1cnc2[nH]c3ccccc3n2c1=O | inactive
COc1ccccc1N1CCN(S(=O)(=O)CCNC(=O)c2ccc(OC(C)C)cc2)CC1 | 13 µM (active)
Cc1ccc(NC(=O)C2CC2)cc1S(=O)(=O)N1CCOCC1 | inactive
Cc1ccc(C(=O)C[n+]2cc(-c3ccccc3)n3c2CCCCC3)cc1 | inactive
N#Cc1c(NC(=O)CSc2nc3ccccc3c(=O)n2Cc2ccco2)sc2c1CCCC2 | inactive
O=C1NCC(=O)N(Cc2ccccc2)/C1=C/c1ccccc1 | inactive
COc1ccccc1CNC(=O)C1CCN(c2nc3ccccc3o2)CC1 | inactive
COc1cccc(NC(=O)C2CCCN(c3ncnc4c3nc3n4CCCCC3)C2)c1 (stereo not given) | 14.6 µM (active)
CC(=O)c1c(C)oc2ccc(NS(=O)(=O)c3ccc(C(=O)O)cc3)cc12 | inactive
NC(=O)c1ccc(NC(=O)COC(=O)c2c3c(nc4ccccc24)/C(=C\c2ccc4c(c2)OCO4)CCC3)cc1 | 20.6 µM (active)
COc1ccc(CNC(=O)C(C)n2nc(C)c3c(C)n(-c4ccccc4)nc3c2=O)c(OC)c1 (stereo not given) | inactive
COC(=O)[C@]1(CC(C)C)N[C@H](c2ccc(SC3CCCCC3)cc2)[C@@H]2C(=O)N(C)C(=O)[C@@H]21 | inactive
COc1ccc(CCNC(=O)C2CCCN(Cc3nc(-c4cccc(Cl)c4)oc3C)C2)cc1OC (stereo not given) | 10 µM (active)
COc1ccc(NC(=O)C2CCN(S(=O)(=O)c3ccc4[nH]c(=O)oc4c3)CC2)c(OC)c1 | inactive
Cc1cc(C)cc(NC(=O)C(c2ccccc2)N2CCN(CC(=O)N3CCCC3)CC2)c1 (stereo not given) | inactive
O=C(NC1CCCCC1)C1CCCN(S(=O)(=O)c2cccs2)C1 (stereo not given) | inactive

SMILES | Potency
Cc1cc(-n2nc(C)cc2C)n2nc(C)c(-c3ccccc3)c2n1 | inactive
COc1ccc(C(=O)CC(=O)C(=O)Nc2cc([N+](=O)[O-])ccc2OC)cc1 | inactive
NS(=O)(=O)c1ccc(NC(=O)COC(=O)c2ccc(Cl)nc2)cc1 | inactive
CCOc1ccccc1NC(=O)c1cc(S(=O)(=O)N2CCC3(CC2)OCCO3)ccc1F | inactive
Cc1cccc(OCC(=O)NC(=S)Nc2ccccc2N2CCOCC2)c1 | inactive
CC(C)Oc1ccc(S(=O)(=O)N2CCOCC2)cc1NC(=O)C1CSC2(C)CCC(=O)N12 (stereo not given) | inactive
CCOc1ccc(C(=O)CCC(=O)Nc2ccncc2)cc1 | inactive
Cc1ccc(-c2nn(-c3ccccc3)cc2C(=O)NCCCN2CCCC2=O)cc1 | inactive
Cc1c(O)c(C)c2c(c1O)C(=O)C[C@@H](c1ccccc1)O2 | inactive
CCC(=O)c1cc(F)ccc1OCC(=O)Nc1ccc2c(c1)OCCO2 | inactive
C/C(N)=C(/C#N)C(=O)COC(=O)c1cc(-c2cccc(Br)c2)nc2ccccc12 | 11.6 µM (active)
N#Cc1ccccc1S(=O)(=O)N1CCN(Cc2c(O)ccc3ccccc23)CC1 | inactive
O=C(Nc1nc2ccc([N+](=O)[O-])cc2s1)c1ccc(S(=O)(=O)N2CCCc3ccccc32)cc1 | 2.31 µM (active)
CC(Oc1ccc(Br)cc1)C(=O)NCC(c1ccco1)N1CCCCC1 (stereo not given) | inactive
CCC1Nc2ncnc(N3CCN(c4ccccc4)CC3)c2N(Cc2ccc(Cl)cc2)C1=O (stereo not given) | inactive
O=C(c1ccccc1)c1ccc(C(=O)N2CCN(c3ccccc3)CC2)cc1 | inactive
CC(=O)NCCn1c(SCC(=O)Nc2ccc(C)cc2)nc2ccccc2c1=O | inactive
COc1ccccc1C(=O)Nc1ccc(NC(=O)c2ccco2)c(C)c1 | inactive
Cc1ccc(Nc2ccc(C(N)=O)cc2[N+](=O)[O-])cc1 | inactive
COc1ccc(CC(=O)Nc2c(C(N)=O)oc3ccccc23)cc1 | inactive
Cc1cc(N2CCCC2)ccc1NC(=O)COc1ccc(Cl)cc1 | inactive
Cc1cc(NC(=O)C(C)SCC(=O)Nc2ccccc2N2CCCCC2)no1 (stereo not given) | inactive
CC(C)C[C@H](NC(=O)N1CC(=O)Nc2ccccc21)C(=O)N[C@H](Cc1ccccc1)C(=O)O | inactive
N#C/C(=C\c1cccnc1)C(=O)Nc1ccc(SC(F)F)cc1 | inactive
Fc1ccccc1/C=C1\CCCC2=C1Nc1ncnn1C2c1ccccc1F (stereo not given) | 18.4 µM (active)

SMILES | Potency
COc1ccc(NC(C)=O)cc1NC(=O)CN1CCN(C2c3ccccc3-c3ccccc32)CC1 | 0.92 µM (active)
CC(C)(C)c1ccc(Oc2ccc(N)cc2)cc1 | 7.31 µM (active)
Cc1cccn2c(=O)c(/C=C3\SC(=S)N(CC(C)C)C3=O)c(NCCCOC(C)C)nc12 | inactive
O=C(Nc1ccc(N2CCN(C(=O)c3cccs3)CC2)cc1)c1cccnc1Cl | inactive
NS(=O)(=O)c1cccc(NC(=O)CSc2nc3ccccc3n2-c2ccccc2)c1 | 9.2 µM (active)
CC(Oc1ccc(F)cc1)C(=O)N1CCN(c2ncccn2)CC1 (stereo not given) | inactive
Cc1ccc(CNC(=O)c2cc(-c3ccccc3C)n(CC3CC(c4cccc([N+](=O)[O-])c4)=NO3)n2)cc1 (stereo not given) | inactive
CC(C)(C)OC(=O)N1CCC(C(=O)NNC(=O)c2ccc(Cl)cc2Cl)CC1 | inactive
CC(C)CCn1cnc2c1c(=O)n(CC(=O)NC(N)=O)c(=O)n2Cc1ccccc1 | inactive
CCOc1ccc(C(C(=O)NC2CCCC2)N(C(=O)c2snc(C(N)=O)c2N)C2CCCC2)cc1 (stereo not given) | inactive
COc1ccc(-n2cnnc2SCC(=O)Nc2cccc(S(N)(=O)=O)c2)cc1 | inactive
NS(=O)(=O)c1cccnc1Nc1cccc(Cl)c1 | inactive
CC(C)[C@H](NC(=O)N1CCn2c1nc1ccccc12)C(=O)NCCc1ccccc1 | inactive
COc1ccc(S(=O)(=O)N2CCOC23CCN(S(=O)(=O)c2ccc([N+](=O)[O-])cc2)CC3)cc1 | inactive
Cc1cccc(C(=O)NCC(=O)OCC(=O)N2CC3(C)CC2CC(C)(C)C3)c1 (stereo not given) | inactive
COc1ccc(NC(=O)CN(C)C(=O)c2cc(C3CC3)nn2-c2ccccc2)cc1 | inactive
CCc1ccnc(NC(=O)Nc2ccc(OCc3ccccc3)cc2)c1 | inactive
CCOC(=O)C1CCCN(C(=O)c2ccc(C)c(S(=O)(=O)N3CCCCC3)c2)C1 (stereo not given) | inactive
Cc1c(C(=O)NCCN(C)C)oc2ccc(S(=O)(=O)N3CCCC3)cc12 | inactive
CCC(=O)Nc1ccc(C(=O)Nc2ccc3c(c2)C(=O)N(CC2CCCO2)C3=O)cc1 (stereo not given) | inactive
O=C(Nc1cccc(Cl)c1N1CCOCC1)c1cccnc1 | inactive
CCN(CC(=O)NCCc1ccccc1)S(=O)(=O)c1ccccc1 | inactive
C/C(Cl)=C\Cn1c(Nc2cccc(C)c2)nc2c1c(=O)n(C)c(=O)n2C | 9.2 µM (active)
Cc1cccc(-c2nc(Nc3ccc(O)cc3)c3ccccc3n2)c1 | 20.6 µM (active)
Cc1cccc(NC(=O)c2nnn(-c3cccc(C(F)(F)F)c3)c2N)c1 | inactive

From PubChem BioAssay AID504467 (National Center for Advancing Translational Sciences (NCATS), 2011)
